From PubChem
Sampled rows, rich in hits. Any-hit rate of the full collection: about 11%.
HEK cytotox: kills HEK 293 cells. actives 6.6% (n = 94,000). Potency, µM (top dose mostly 115 µM), without a hit: at the highest dose activity change, negative = cytotoxicity, actives largely listed as inhibitors. HEK 293 viability, ATP luminescence (CellTiter-Glo), 48-72 h; note: % is set by controls: 0 for no effect and ±100 for the full control effect; nearly all actives have a fitted effect of over 60% in size
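Luminescence from cellular ATP, measured with CellTiter-Glo, indicates HEK 293 viability. Cells plated at 250 cells/well are treated with compound for 48 or 72 hr at 37 degree Celsius before reagent addition.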
hNpr1 antagonist: blocks ANP-stimulated signaling of human Npr1 receptor | Potency, µM (titrated, usually from 46.3 µM), inactives show at the top dose activity change, negative = inhibition, most hits filed as inhibitors | AID 1347048 | HEK293 hNpr1 GloSensor cGMP, ANP-stimulated luminescence | actives 1.6% (n = 76,000) | P16066; calls by dose curve; note: % is set by controls: 0 for no effect and ±100 for the full control effect; nearly all actives have a fitted effect of over 60% in size
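HEK293 cells stably expressing human Npr1 and cGMP GloSensor pGS-40F, loaded 2 h with 2% GloSensor reagent, given compound 30 min at room temperature. Luminescence read before and 20 min after 0.1 nM hNppA.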
NIH3T3 tox: cytotoxic compounds in NIH 3T3 cells; NIH 3T3 viability, CellTiter-Glo ATP luminescence, 48-72 h; Potency, µM (titrated, usually from 96.7 µM), without a hit: at the highest dose activity change, negative = cytotoxicity, hits mostly inhibitors; actives 4.3% (n = 94,000); note: % is set by controls: 0 for no effect and ±100 for the full control effect; nearly all actives have a fitted effect of over 55% in size
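ATP-dependent luminescence (CellTiter-Glo) served as the viability signal for NIH 3T3 cells treated with compound for 48 or 72 hr at 37 °C.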
FLuc inh-1: Photinus pyralis luciferase inhibition; P08659; purified P. pyralis luciferase, luminescence, biochemical; Potency, µM (top dose mostly 115 µM), actives largely listed as inhibitors; actives 2.5% (n = 76,000); note: % is set by controls: 0 for no effect and ±100 for the full control effect; nearly all actives have a fitted effect of over 65% in size
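Cell-free enzyme assay, 10nM P. pyralis luciferase, luciferin and ATP each at 10uM. Inhibition profiled over a 6-point titration, read as luminescence.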
FLuc SDR no ATP: firefly luciferase binding stabilization, ATP absent | Potency, µM (top dose mostly 32.7 µM), without a hit: top-dose activation (signal gain), usual class: activators | AID 1963318 | actives 7.8% (n = 1,300) | Purified FLuc-C-HiBiT, Nano-Glo HiBiT luminescence, no ATP | shares compounds with FLuc inh-1; note: nearly all actives have a fitted effect of over 55% in size
FLuc SDR ATP: stabilizes firefly luciferase with ATP present; Potency, µM (series often up to 32.7 µM), inactives show at the highest dose activation (gain of signal), actives largely listed as activators; purified FLuc-C-HiBiT + ATP, HiBiT complementation luminescence; AID 1963319; shares compounds with FLuc inh-1; actives 8.7% (n = 1,300);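 note: signal reports ligand binding via conformational change of the enzyme rather than luciferase catalysis; % of control where 0% means no effect; nearly all actives have a fitted effect of over 55% in size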
FLuc inh-2: firefly luciferase enzyme inhibition; shares compounds with FLuc inh-1; purified FLuc-C-HiBiT enzyme, luciferin luminescence; Potency, µM (highest dose often 32.7 µM), without a hit: at the highest dose activity change, negative = inhibition, usual class: inhibitors; actives 42% (n = 1,300); AID 1963320; note: % is set by controls: 0 for no effect and ±100 for the full control effect; nearly all actives have a fitted effect of over 70% in size
* marks the source's active call; other numbers are inactive results; i = inactive; ? = inconclusive; . = not tested or not shown; [ ] = dose if it differs, or a comment. Unless noted, calls come from the whole dose curve; as a rule, active = well fitted curve in the direction sought with a large enough effect; inconclusive = small, poorly fitted or top-dose-only effect, or another doubt; inactive = no such curve, though single readings can be large; an effect the other way counts as inactive or inconclusive. Potency is the fitted concentration of half-maximal effect.

SMILES	HEK cytotox	hNpr1 antagonist	NIH3T3 tox	FLuc inh-1	FLuc SDR no ATP	FLuc SDR ATP	FLuc inh-2
CC(=O)N1CC(N2C(=O)c3c(c(C)nn3-c3ccccc3)C2C(C)C)C1 (centres undefined)	-7.3%	.	-24.6%	.	.	.	.
COc1ccc(-c2ccc3nc(-c4ccc(Cl)cc4)oc3c2)c(OC)c1OC	-24.6%	-6.3%	-23.8%	?	.	.	.
CC(c1ccon1)N(C)C(=O)c1cc(CN2CCC(Cc3ccccc3)CC2)on1 (centres undefined)	?	2.1%	?	i	.	.	.
O=C1CCN(Cc2ccc(F)cc2F)CCCC(c2nc(-c3cccnc3)no2)CCN1 (centres undefined)	?	-21.7%	?	i	.	.	.
Oc1ccc(-c2nc(C3CC3)nc3c2CCN(Cc2ccncc2)CC3)cc1	i	.	-10.0%	.	.	.	.
Cc1ccc(-n2nc(C)c([C@@H]3C=C[C@@H](NC(=O)COCC(=O)O)C3)c2C)cc1Cl	-19.5%[172 µM]	0.5%[70.6 µM]	-23.3%[174 µM]	35.5µM*	10.0%[49.3 µM]	9.2%[49.3 µM]	-1.4%[49.3 µM]
CCn1cc(-c2ccc(OC)cc2)cc1C(=O)O	?	-2.6%	-23.0%	25.1µM*	16.2%	14.4%	?
O=C(Cc1ccccc1)N1CCC2(CC1)CC(N(C(=O)c1ccccc1)C1CC1)CCO2 (centres undefined)	?	-14.0%	-17.1%	i	.	.	.
O=C(O)CSCC(=O)N[C@H]1C[C@H]2C(=O)Nc3ccc(-c4cccs4)cc3C(=O)N2C1	-17.1%	2.7%	-20.0%	i	.	.	.
CCN1CCN(c2ncnc3c2CN(C2CCCCC2)C(=O)CN3C)CC1	1.8%	.	-8.0%	.	.	.	.
CC1(C(=O)Nc2ccc(F)cc2)CN(Cc2ccccc2)Cc2ccc(N3CCOCC3)nc21 (centres undefined)	?	-21.6%	?	i	.	.	.
O=C(C1CCc2ncc(-c3ccsc3)n2C1)N1CCC(Cc2ccccc2)CC1 (centres undefined)	-22.0%	4.0%	-27.2%	i	.	.	.
Cc1cc(-c2nc3ccccc3s2)ccc1NC(=O)c1cc(Cl)ccc1Cl	.	.	.	.	17.1%	8.4%	-5.2%
COc1ccc(-c2ncc3c(n2)OCCN(C)C3=O)cc1F	.	.	.	.	?	?	18µM*
O=C1c2cc(N3CCOCC3)nc(-c3cccc(O)c3)c2CN1CC(F)(F)F	?	-4.7%[70.6 µM]	?	i	.	.	.
COc1cc(OC)cc(C(=O)Nc2ccc(-c3nc4ccccc4s3)c(C)c2)c1	.	.	.	.	13.0%	10.1%	1.1%
CNC(=O)c1cc(-c2ccc(OC)c(OC)c2)cc2c1OCCN2Cc1cccnc1	-11.7%[172 µM]	2.1%[70.6 µM]	22.4µM*	i	.	.	.
CCc1ccc(NC(=O)C2CCN(C(=O)c3ncn4c3COC(c3ccccc3)C4)CC2)cc1 (centres undefined)	?	-16.6%	-27.4%	5.01µM*	12.5%	?	3.94µM*
CNC(=O)c1cc(C2CC2)nc2c1c(C1CCN(C(=O)COC)CC1)nn2C	i	.	-4.9%	.	.	.	.
COc1ccc(-c2cc3c(=O)n(CCNC(=O)c4ccco4)ccn3n2)cc1	?	-16.5%	?	7.94µM*	?	?	9.89µM*
COc1ccc(OCC(=O)Nc2cccc(-c3nc4ccccc4s3)c2C)cc1	.	.	.	.	26.8%	16.1%	7.85µM*
CCCCc1ccc(NC(=O)CN2C(=O)NC(c3ccccc3OCC)C3=C2COC3=O)cc1 (centres undefined)	31.6µM*	-2.1%	31.6µM*	i	.	.	.
O=C(Cc1c[nH]c2ccccc12)N1CCC2(CC1)CC(CO)N(C(=O)c1ccccc1)C2 (centres undefined)	-9.0%	8.3%	-16.7%	i	.	.	.
CC(C)c1noc([C@@H]2C[C@H](NC(=O)C3CCCCC3)CN2C)n1	-9.0%[172 µM]	2.0%[70.6 µM]	-1.7%[174 µM]	i	.	.	.
O=C1Nc2ccccc2CN(CC2CCCC2)C12CCNC2 (centres undefined)	-28.9%	.	?	.	.	.	.
SMILES	HEK cytotox	hNpr1 antagonist	NIH3T3 tox	FLuc inh-1	FLuc SDR no ATP	FLuc SDR ATP	FLuc inh-2
O=[S+]1([O-])NCC2(CCN(Cc3ccccc3C(F)(F)F)CC2)Nc2ccccc21	?	6.2%	i	i	.	.	.
O=C(Nc1cnc(-c2ccccc2)nc1)c1cccc(F)c1	-15.6%	-4.1%	4.4%	?	.	.	.
CC1(NC(=O)C2CC2)CN(Cc2nc(-c3ccccc3OCc3ccccc3)cs2)C1	79.4µM*	-14.1%[70.6 µM]	?	7.94µM*	19.0%[49.3 µM]	12.8%[49.3 µM]	?
COc1ncc(-c2ccnc(-c3nnc(C)n3-c3ccccc3)c2)cn1	i	5.8%[70.6 µM]	?	i	.	.	.
COc1cc(Cl)c(C)cc1NC(=O)CN1C(=O)C(c2ccccc2)=NC12CCCC2	?	-5.4%	?	i	.	.	.
O=C(c1ccco1)N1CC(F)(F)C[C@H]1c1nc(-c2ccncc2)no1	i	-0.3%	-17.5%	i	.	.	.
COc1ccc(-c2cc(-c3ccc(N4CCOCC4)nc3)cn3cncc23)cn1	?	-1.4%[70.6 µM]	?	?	.	.	.
COc1cc(OC)cc(-c2nc(C3CC(=O)N(Cc4ccccc4OC)C3)no2)c1 (centres undefined)	?	-14.2%	?	i	.	.	.
COc1ccc(CNC(=O)c2cc3n(n2)CC(c2ccc(Cl)cc2)OC3)c(OC)c1 (centres undefined)	?	-14.6%	?	i	.	.	.
CN1CCOc2nc(-c3ccc(Oc4ccccc4)cc3)ncc2C1=O	?	25.1µM*	?	4.47µM*	21.0%[49.3 µM]	18.7%[49.3 µM]	?
COc1cccc(Nc2cc3[nH]ccc3c(C(=O)NCc3c(C)cc(C)[nH]c3=O)n2)c1	70.8µM*	0.8%[70.6 µM]	39.8µM*	?	.	.	.
CCc1nncn1C1CCN(S(=O)(=O)c2ccc(Cl)c(C)c2)CC1	?	-9.1%	?	i	.	.	.
Cc1ccc(-c2nc3ccccc3s2)cc1NC(=O)c1ccc(-c2cccc(Cl)c2)o1	.	.	.	.	14.8%	10.9%	-15.0%
Cc1ccc(-n2ncc3c(NC4CCCC4)ncnc32)cc1	.	.	.	.	?	?	0.624µM*
COc1ccc(OCC(=O)Nc2cc(-c3nc4ccccc4s3)ccc2C)cc1	.	.	.	.	4.4%	3.6%	?
CCOC(=O)C1CCCN(C(=O)c2cn3cc(-c4cccc(C(F)(F)F)c4)sc3n2)C1 (centres undefined)	-15.7%	.	-31.0%	.	.	.	.
CCN1C(=O)CCc2cc(NC(=O)c3ccc(OC(F)(F)F)cc3)ccc21	50.1µM*	-2.1%	44.7µM*	14.1µM*	22.4%	14.6%	?
